An excerpt weighted towards active compounds, which were near 12% of everything screened.
G9a inh = blocks human histone lysine methyltransferase G9a; 350,000 tested, 8.8% active; G9a H3K9 monomethylation, AlphaScreen, 2 h; Potency, µM (top dose mostly 102 µM), actives largely listed as inhibitors; Q96KQ7; AID 504332; note: nearly all actives have a fitted effect of over 75% in size
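Signal arises when biotinylated H3K9 peptide, once monomethylated, bridges streptavidin donor and antibody-captured acceptor beads. Enzyme at 20 nM was preincubated 15 min with test compounds; peptide 500 nM and SAM 20 uM then reacted for 2 h.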
BAZ2B inh = BAZ2B (human) inhibition; Q9UIF8; AlphaScreen BAZ2B-H3K14Ac peptide displacement; Potency, µM (highest dose often 114 µM), hits mostly inhibitors; 360,000 tested, 4.4% active; AID 504333; note: nearly all actives have a fitted effect of over 60% in size
Target sequence (Q9UIF8 whole entry, looked up): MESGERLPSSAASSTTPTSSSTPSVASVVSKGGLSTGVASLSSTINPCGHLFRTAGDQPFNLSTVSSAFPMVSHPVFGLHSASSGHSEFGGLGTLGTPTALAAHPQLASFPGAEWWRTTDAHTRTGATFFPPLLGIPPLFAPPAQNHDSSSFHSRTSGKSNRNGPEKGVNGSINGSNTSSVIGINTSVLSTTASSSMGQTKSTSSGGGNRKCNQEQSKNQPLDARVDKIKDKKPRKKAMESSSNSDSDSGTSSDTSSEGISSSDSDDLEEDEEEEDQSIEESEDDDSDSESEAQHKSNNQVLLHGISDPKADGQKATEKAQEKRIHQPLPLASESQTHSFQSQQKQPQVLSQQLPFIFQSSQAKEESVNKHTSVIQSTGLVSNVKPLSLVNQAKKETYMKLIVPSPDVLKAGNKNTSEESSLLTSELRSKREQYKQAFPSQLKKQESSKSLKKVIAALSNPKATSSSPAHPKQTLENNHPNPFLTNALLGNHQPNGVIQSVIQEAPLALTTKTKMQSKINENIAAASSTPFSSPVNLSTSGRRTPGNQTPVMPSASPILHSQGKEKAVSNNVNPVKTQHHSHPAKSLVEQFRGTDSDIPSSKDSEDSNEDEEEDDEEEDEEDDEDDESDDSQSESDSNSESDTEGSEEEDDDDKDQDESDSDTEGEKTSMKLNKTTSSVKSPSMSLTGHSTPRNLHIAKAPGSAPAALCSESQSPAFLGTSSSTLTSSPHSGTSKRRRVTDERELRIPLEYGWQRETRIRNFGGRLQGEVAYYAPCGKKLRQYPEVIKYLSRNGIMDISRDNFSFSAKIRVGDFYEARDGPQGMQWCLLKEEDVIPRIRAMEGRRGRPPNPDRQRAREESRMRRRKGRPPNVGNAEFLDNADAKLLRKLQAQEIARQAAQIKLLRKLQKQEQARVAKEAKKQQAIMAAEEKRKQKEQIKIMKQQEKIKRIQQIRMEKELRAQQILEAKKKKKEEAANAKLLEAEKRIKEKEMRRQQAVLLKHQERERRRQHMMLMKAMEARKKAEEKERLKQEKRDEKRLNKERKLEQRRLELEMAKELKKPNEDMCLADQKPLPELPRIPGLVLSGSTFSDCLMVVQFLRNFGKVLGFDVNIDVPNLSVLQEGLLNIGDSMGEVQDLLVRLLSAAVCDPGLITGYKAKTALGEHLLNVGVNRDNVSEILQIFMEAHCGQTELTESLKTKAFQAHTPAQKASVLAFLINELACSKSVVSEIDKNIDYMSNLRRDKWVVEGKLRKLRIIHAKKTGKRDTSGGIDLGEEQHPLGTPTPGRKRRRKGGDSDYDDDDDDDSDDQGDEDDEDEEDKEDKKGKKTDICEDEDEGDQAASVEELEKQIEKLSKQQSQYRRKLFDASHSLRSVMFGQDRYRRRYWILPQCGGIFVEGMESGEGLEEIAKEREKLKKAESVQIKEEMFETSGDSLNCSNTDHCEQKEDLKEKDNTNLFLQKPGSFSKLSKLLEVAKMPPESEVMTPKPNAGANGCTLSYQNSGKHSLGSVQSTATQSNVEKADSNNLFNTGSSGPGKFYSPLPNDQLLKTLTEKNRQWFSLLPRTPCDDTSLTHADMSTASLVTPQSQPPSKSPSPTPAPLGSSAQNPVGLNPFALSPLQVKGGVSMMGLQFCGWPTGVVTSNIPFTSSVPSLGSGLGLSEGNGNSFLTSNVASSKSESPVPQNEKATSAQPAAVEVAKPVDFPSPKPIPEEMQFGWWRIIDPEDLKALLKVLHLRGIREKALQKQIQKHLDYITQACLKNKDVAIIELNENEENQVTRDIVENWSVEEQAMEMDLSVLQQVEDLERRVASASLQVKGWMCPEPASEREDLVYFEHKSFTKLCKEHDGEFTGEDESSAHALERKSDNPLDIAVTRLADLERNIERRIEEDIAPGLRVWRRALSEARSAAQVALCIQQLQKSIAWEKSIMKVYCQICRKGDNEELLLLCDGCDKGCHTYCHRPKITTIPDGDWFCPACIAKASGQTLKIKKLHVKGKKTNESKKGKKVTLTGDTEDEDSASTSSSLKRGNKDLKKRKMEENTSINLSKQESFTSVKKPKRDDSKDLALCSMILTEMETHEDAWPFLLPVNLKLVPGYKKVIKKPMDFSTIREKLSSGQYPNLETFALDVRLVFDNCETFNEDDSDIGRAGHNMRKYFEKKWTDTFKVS
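BAZ2B (50 nM) with biotin-H3(5-23)K14Ac peptide (50 nM) in PBS pH 7.4, 0.01% Tween-20, preformed 30 min, then compound 30 min at room temperature; top concentration 110uM. AlphaScreen streptavidin donor/nickel chelate acceptor beads (10 ug/mL final), 20 min dark, signal read.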
Sfp PPTase inh = Sfp phosphopantetheinyl transferase inhibition | 310,000 tested, 3.5% active | Biochemical Sfp PPTase activity, qHTS | Potency, µM, most hits filed as inhibitors | Q9F4F7;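 note: the enzyme is Sfp with the accession as filed and its product quenches rhodamine fluorescence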
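Buffer: 50 mM Hepes-Na pH 7.6, 10 mM MgCl2, 0.01% Nonidet P-40, 0.01% BSA. Enzyme 15 nM, pre-exposed to compound 15 min; substrates then added and fluorescence change tracked over 30 min.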
JMJD2A Tudor = inhibitors of human JMJD2A Tudor domain | AID 504339 | AlphaScreen JMJD2A-Tudor / H3K4me3 peptide binding | 390,000 tested, 4.4% active | O75164 | Potency, µM (doses to about 114 µM), most hits filed as inhibitors; note: nearly all actives have a fitted effect of over 50% in size
HP1b chromo inh = blocks HP1-beta chromodomain binding to methylated histone tails; 390,000 tested, 0.56% active; Potency, µM (top dose mostly 114 µM), actives largely listed as inhibitors; AID 540317; AlphaScreen HP1-beta / biotin-H3K9me3 peptide binding; P83916; note: nearly all actives have a fitted effect of over 70% in size
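HP1-beta protein (50 nM final) preincubated 30 min at room temperature with biotinylated H3(1-18)K9me3 peptide (50 nM) in PBS pH 7.4, 0.01% Tween-20, then compound added for 30 min. AlphaScreen streptavidin donor/nickel chelate acceptor beads (10 ug/mL final), 30 min dark, luminescence read.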
Large screens that a line does not name were inactive. Calls come from the whole dose curve; as a rule, active = well fitted curve in the direction sought with a large enough effect; inconclusive = small, poorly fitted or top-dose-only effect, or another doubt; inactive = no such curve, though single readings can be large; an effect the other way counts as inactive or inconclusive.

C=C(C)CC1(c2ccccc2)Oc2ccccc2-c2nc3cc(Cl)c(Cl)cc3nc21 (centres undefined)	none (no result: G9a inh, BAZ2B inh, JMJD2A Tudor, HP1b chromo inh)
Cc1ccc2c(c1)c1c3n2CCN(C(=O)CN2CCN(C)CC2)C3CCC1 (centres undefined)	G9a inh 44.7µM, BAZ2B inh inconclusive, JMJD2A Tudor inconclusive
COCCNC(=O)/C(C#N)=C/c1ccccc1Br	JMJD2A Tudor 18µM
CCN1c2ccccc2S(=O)(=O)c2ccccc21	none
N#CC1=C2SCN(Cc3ccccc3)CN2C(=O)CC1c1ccccc1F (centres undefined)	G9a inh 1.8µM, Sfp PPTase inh 2µM, JMJD2A Tudor 79µM, HP1b chromo inh inconclusive
O=C(NCCCN1CCOCC1)c1ccc2c(=O)n(Cc3ccc(Cl)cc3)c(=S)[nH]c2c1	G9a inh 7.08µM
CN1CCN(Cc2nc3c([nH]2)c(=O)[nH]c(=O)n3C)CC1	G9a inh inconclusive, JMJD2A Tudor 10µM
COc1ccc(-n2cc(-c3ccccc3)[nH]c2=S)c(OC)c1	G9a inh inconclusive, BAZ2B inh inconclusive, Sfp PPTase inh inconclusive, JMJD2A Tudor inconclusive
C/C(=N\NC(=O)c1ccccn1)c1ccc(Cl)cc1	BAZ2B inh inconclusive, Sfp PPTase inh 89µM (no result: G9a inh)
N#CN1CCC(NS(=O)(=O)c2ccc(F)cc2)CC1	none (no result: G9a inh, BAZ2B inh, Sfp PPTase inh, HP1b chromo inh)
Cc1ccccc1CN(C)CC(=O)Nc1cccc(S(=O)(=O)N(C)c2ccccc2)c1	JMJD2A Tudor 79µM
Cc1ccc(-c2c(C(=O)Nc3ccccc3C)c(C)[nH]c(=S)c2C#N)o1	BAZ2B inh 79µM, Sfp PPTase inh 2.8µM
Cc1cccc2c(=O)cc(C(F)(F)F)[nH]c12	none (no result: G9a inh)
NS(=O)(=O)c1ccc(NC(=S)NC2CCCCCC2)cc1	G9a inh inconclusive, Sfp PPTase inh 25.1µM
c1ccc(C2CC(c3ccccc3)C(c3ccccc3)N2)cc1 (centres undefined)	none (no result: G9a inh)
C[C@H](N)CCP(=O)(O)O	none (no result: BAZ2B inh, JMJD2A Tudor, HP1b chromo inh)
C=CCC1CCCC(=O)N2CCCC12 (centres undefined)	none (no result: BAZ2B inh)
O=C(COc1ccccc1)N=C1SC2CS(=O)(=O)CC2N1c1ccc(F)cc1F (centres undefined)	none
c1ccc(-c2nnc(N3CCN(c4ccccc4)CC3)nc2-c2ccccc2)cc1	G9a inh 12.6µM, BAZ2B inh inconclusive, JMJD2A Tudor inconclusive
O=C(CNC(=O)c1cc(S(=O)(=O)N2CCCCC2)ccc1N1CCOCC1)Nc1ccc(F)c(F)c1	none (no result: Sfp PPTase inh)
CN(C)/N=C1\CCS(=O)(=O)c2sccc21	G9a inh inconclusive
COC(=O)c1ccccc1NC(=O)c1cc(CN2CCOCC2)on1	none (no result: Sfp PPTase inh)
CC(=O)Nc1cccc(Oc2cc(C#N)c(C#N)cc2N2CCCCCC2)c1	none
Cc1ccc(/C=N/NC(=O)Cn2nnc(N)n2)o1	G9a inh 45µM
COc1ccc(CNC(=O)CSc2nnc3c(n2)[nH]c2ccccc23)cc1	none
COc1cccc(C(C[N+](=O)[O-])c2c(C)[nH]n(-c3ccccc3)c2=O)c1 (centres undefined)	G9a inh 10µM, BAZ2B inh inconclusive, Sfp PPTase inh 28µM
CCOC(=O)c1c(N)sc(N)c1C(=O)OCC	G9a inh 3.16µM, BAZ2B inh 50.1µM, Sfp PPTase inh inconclusive, JMJD2A Tudor inconclusive, HP1b chromo inh 8.91µM
COc1ccc(C(CNC(=O)c2ccc(OCc3c(C)noc3C)cc2)N2CCCC2)cc1 (centres undefined)	none (no result: Sfp PPTase inh)
COc1ccc(N=C2NC(=O)/C(=C\C=C\c3ccco3)S2)cc1	G9a inh 7.1µM, BAZ2B inh 28µM, Sfp PPTase inh inconclusive, JMJD2A Tudor 20µM, HP1b chromo inh 22µM
O=S(=O)(c1ccc(F)cc1)N1CCN(CC2CC3C=CC2C3)CC1 (centres undefined)	G9a inh 22.4µM, BAZ2B inh 50.1µM, JMJD2A Tudor 11.2µM, HP1b chromo inh inconclusive
COc1ccc(CC(=O)NC(c2ccccc2)c2ccc(C)cc2)c(OC)c1 (centres undefined)	none
CCN(CC)c1ccc(NC(=O)c2ccc3c(c2)OCO3)cc1	G9a inh 6.3µM, BAZ2B inh 45µM, JMJD2A Tudor inconclusive, HP1b chromo inh inconclusive

Bioassay records deposited in PubChem BioAssay by National Center for Advancing Translational Sciences (NCATS).
